{"source": "ChEMBL document CHEMBL5606460", "about": "“ASAP - DENV-2 NS2B-NS3 protease fluorescence single point” (2024)", "target": "Genome polyprotein (dengue virus type 2) (UniProt P29990)", "key": {"[1]": {"conditions": "Thailand/16681/1984, Concentration 25.0 uM, Number of replicates 1.0"}}, "note": "In all, about 2,000 compounds went through this assay and about 110 (5.5%) showed an effect of 50% or more. Only a selection was taken, and strong results are over-represented in it overall.", "data": [{"smiles": "Cc1cc(CO)c2cccc(CC(=O)Nc3cc(C)on3)c2n1", "values": [{"measurement": "inhibition", "setting": "Thailand/16681/1984, Concentration 49.95 uM, Number of replicates 2.0, Standard deviation 0.056769444720657654 %", "value": 98.7, "unit": "%"}, {"measurement": "inhibition", "setting": "Thailand/16681/1984, Concentration 99.9 uM, Number of replicates 2.0, Standard deviation 0.01177144620169866 %", "value": 99.4, "unit": "%"}]}, {"smiles": "Cc1cc(CO)c2cccc(Cc3ccccc3C(=O)Nc3cc(C)on3)c2n1", "values": [{"measurement": "inhibition", "setting": "Thailand/16681/1984, Concentration 49.95 uM, Number of replicates 2.0, Standard deviation 1.5788782649320652 %", "value": 8.61, "unit": "%"}, {"measurement": "inhibition", "setting": "Thailand/16681/1984, Concentration 99.9 uM, Number of replicates 2.0, Standard deviation 0.4297535440018178 %", "value": 25.7, "unit": "%"}]}, {"smiles": "Cc1cc(CO)c2cccc(CC(=O)NCc3c(C)noc3C)c2n1", "values": [{"measurement": "inhibition", "setting": "Thailand/16681/1984, Concentration 49.95 uM, Number of replicates 2.0, Standard deviation 0.8979901952671747 %", "value": -6.95, "unit": "%"}, {"measurement": "inhibition", "setting": "Thailand/16681/1984, Concentration 99.9 uM, Number of replicates 2.0, Standard deviation 0.7380557178102791 %", "value": -7.49, "unit": "%"}]}, {"smiles": "Cc1cc(CO)c2cccc(CC(=O)Nc3cc(C)[nH]n3)c2n1", "values": [{"measurement": "inhibition", "setting": "Thailand/16681/1984, Concentration 49.95 uM, Number of replicates 2.0, Standard deviation 0.6660500187655393 %", "value": 4.74, "unit": "%"}, {"measurement": "inhibition", "setting": "Thailand/16681/1984, Concentration 99.9 uM, Number of replicates 2.0, Standard deviation 2.9944546877986085 %", "value": 12.6, "unit": "%"}]}, {"smiles": "Cc1cc(CO)c2cccc(Cc3cccc(C(=O)Nc4cc(C)[nH]n4)c3)c2n1", "values": [{"measurement": "inhibition", "setting": "Thailand/16681/1984, Concentration 49.95 uM, Number of replicates 2.0, Standard deviation 1.9137700846759278 %", "value": 0.711, "unit": "%"}, {"measurement": "inhibition", "setting": "Thailand/16681/1984, Concentration 99.9 uM, Number of replicates 2.0, Standard deviation 1.69961162141419 %", "value": 3.33, "unit": "%"}]}, {"smiles": "Cc1cc(CO)c2cccc(Cc3cccc(C(=O)Nc4cc(C)on4)c3)c2n1", "values": [{"measurement": "inhibition", "setting": "Thailand/16681/1984, Concentration 49.95 uM, Number of replicates 2.0, Standard deviation 1.544383261062021 %", "value": 29.6, "unit": "%"}, {"measurement": "inhibition", "setting": "Thailand/16681/1984, Concentration 99.9 uM, Number of replicates 2.0, Standard deviation 16.942938692438737 %", "value": 63.9, "unit": "%"}]}, {"smiles": "COc1ccc(-c2cc(NC(=O)C3CCN(c4ccc(C=O)cc4)CC3)[nH]n2)cc1", "values": [{"measurement": "inhibition", "setting": "[1]", "value": 0.343, "unit": "%"}]}, {"smiles": "c1cnc2c(C3CCN(Cc4cscn4)CC3)c[nH]c2c1", "values": [{"measurement": "inhibition", "setting": "Thailand/16681/1984, Concentration 49.5 uM, Number of replicates 2.0, Standard deviation 1.714470745737797 %", "value": -3.42, "unit": "%"}, {"measurement": "inhibition", "setting": "Thailand/16681/1984, Concentration 99.01 uM, Number of replicates 2.0, Standard deviation 2.482934234636928 %", "value": -3.54, "unit": "%"}, {"measurement": "inhibition", "setting": "Thailand/16681/1984, Concentration 198.0 uM, Number of replicates 2.0, Standard deviation 1.6201369950511377 %", "value": -3.14, "unit": "%"}]}, {"smiles": "C[C@@H](Cc1ccc(O)cc1)NC(=O)C1CCN(c2ccc(C=O)cc2)CC1", "values": [{"measurement": "inhibition", "setting": "[1]", "value": 12.7, "unit": "%"}]}, {"smiles": "Cc1cc(CO)c2cccc(CC(=O)N3CC4(CCCOC4)C3)c2n1", "values": [{"measurement": "inhibition", "setting": "Thailand/16681/1984, Concentration 49.95 uM, Number of replicates 2.0, Standard deviation 0.772673116128399 %", "value": -6.59, "unit": "%"}, {"measurement": "inhibition", "setting": "Thailand/16681/1984, Concentration 99.9 uM, Number of replicates 2.0, Standard deviation 1.1105448445025274 %", "value": -6.27, "unit": "%"}]}, {"smiles": "CC(C)(CO)NC(=O)c1cc(Cl)cc(NC(=O)c2cc(-c3ccc(Cl)cc3)n[nH]2)c1", "values": [{"measurement": "inhibition", "setting": "Thailand/16681/1984, Concentration 49.5 uM, Number of replicates 2.0, Standard deviation 0.12694171370832513 %", "value": 1.06, "unit": "%"}, {"measurement": "inhibition", "setting": "Thailand/16681/1984, Concentration 99.01 uM, Number of replicates 2.0, Standard deviation 0.3683389265193805 %", "value": 1.45, "unit": "%"}, {"measurement": "inhibition", "setting": "Thailand/16681/1984, Concentration 198.0 uM, Number of replicates 2.0, Standard deviation 0.21850629000727306 %", "value": 2.52, "unit": "%"}]}, {"smiles": "Cc1cc(CO)c2cccc(C[C@H](NC(=O)C(=O)c3ccco3)C(=O)O)c2n1", "values": [{"measurement": "inhibition", "setting": "Thailand/16681/1984, Concentration 49.95 uM, Number of replicates 2.0, Standard deviation 2.1984135254678594 %", "value": 1.13, "unit": "%"}, {"measurement": "inhibition", "setting": "Thailand/16681/1984, Concentration 99.9 uM, Number of replicates 2.0, Standard deviation 0.8113996635889369 %", "value": 5.56, "unit": "%"}]}, {"smiles": "c1ccc2c(CN3CCC(c4c[nH]c5cccnc45)CC3)n[nH]c2c1", "values": [{"measurement": "inhibition", "setting": "Thailand/16681/1984, Concentration 49.5 uM, Number of replicates 2.0, Standard deviation 0.8795107409501791 %", "value": 2.18, "unit": "%"}, {"measurement": "inhibition", "setting": "Thailand/16681/1984, Concentration 99.01 uM, Number of replicates 2.0, Standard deviation 0.8626664157680123 %", "value": 3.05, "unit": "%"}, {"measurement": "inhibition", "setting": "Thailand/16681/1984, Concentration 198.0 uM, Number of replicates 2.0, Standard deviation 1.2603111418750788 %", "value": 5.34, "unit": "%"}]}, {"smiles": "Cc1cc(CO)c2cccc(C[C@H](NC(=O)C[C@H]3CCCN3)C(=O)O)c2n1", "values": [{"measurement": "inhibition", "setting": "Thailand/16681/1984, Concentration 49.95 uM, Number of replicates 2.0, Standard deviation 0.0013512279632592627 %", "value": 3.5, "unit": "%"}, {"measurement": "inhibition", "setting": "Thailand/16681/1984, Concentration 99.9 uM, Number of replicates 2.0, Standard deviation 1.378906641613337 %", "value": 9, "unit": "%"}]}, {"smiles": "Cc1cnccc1NC(=O)c1cc(C2CCC2)n(C)c1C", "values": [{"measurement": "inhibition", "setting": "Thailand/16681/1984, Concentration 49.5 uM, Number of replicates 2.0, Standard deviation 0.7067686370209446 %", "value": 0.618, "unit": "%"}, {"measurement": "inhibition", "setting": "Thailand/16681/1984, Concentration 99.01 uM, Number of replicates 2.0, Standard deviation 0.7459418989288495 %", "value": 1.95, "unit": "%"}, {"measurement": "inhibition", "setting": "Thailand/16681/1984, Concentration 198.0 uM, Number of replicates 2.0, Standard deviation 0.11875700646175207 %", "value": 4.33, "unit": "%"}]}, {"smiles": "CCc1ccc(-c2ccccc2C(=O)Nc2cnn(C)c2)c(F)c1", "values": [{"measurement": "inhibition", "setting": "Thailand/16681/1984, Concentration 49.5 uM, Number of replicates 2.0, Standard deviation 0.8455770066617545 %", "value": -0.985, "unit": "%"}, {"measurement": "inhibition", "setting": "Thailand/16681/1984, Concentration 99.01 uM, Number of replicates 2.0, Standard deviation 1.2261793384720772 %", "value": -0.538, "unit": "%"}, {"measurement": "inhibition", "setting": "Thailand/16681/1984, Concentration 198.0 uM, Number of replicates 2.0, Standard deviation 2.01798052784263 %", "value": 0.736, "unit": "%"}]}, {"smiles": "CC(C)NC(=O)[C@H](Nc1ccc2c(c1)CNC2)c1cc(Cl)cc2[nH]c(-c3ccccc3)nc12", "values": [{"measurement": "inhibition", "setting": "Thailand/16681/1984, Concentration 99.5 uM, Number of replicates 2.0, Standard deviation 1.6408381783405366 %", "value": 91.5, "unit": "%"}, {"measurement": "inhibition", "setting": "Thailand/16681/1984, Concentration 295.6 uM, Number of replicates 2.0, Standard deviation 0.018514941963441705 %", "value": 97.4, "unit": "%"}]}, {"smiles": "N#Cc1cccc(-c2nc3c(C(=O)Nc4ccccc4)cc(Cl)cc3[nH]2)c1", "values": [{"measurement": "inhibition", "setting": "Thailand/16681/1984, Concentration 99.5 uM, Number of replicates 2.0, Standard deviation 7.963520922762683 %", "value": 14.4, "unit": "%"}, {"measurement": "inhibition", "setting": "Thailand/16681/1984, Concentration 295.6 uM, Number of replicates 2.0, Standard deviation 58.7613445679075 %", "value": 56.6, "unit": "%"}]}, {"smiles": "CCc1ccc(-c2nc3c(C(=O)Nc4ccc5c(c4)CNC5)cc(Cl)cc3[nH]2)cc1", "values": [{"measurement": "inhibition", "setting": "Thailand/16681/1984, Concentration 99.5 uM, Number of replicates 2.0, Standard deviation 0.07636874080258764 %", "value": 91.5, "unit": "%"}, {"measurement": "inhibition", "setting": "Thailand/16681/1984, Concentration 295.6 uM, Number of replicates 2.0, Standard deviation 0.5542721932424032 %", "value": 83.9, "unit": "%"}]}, {"smiles": "N#Cc1cccc(-c2nc3c(C(=O)NCc4ccccc4)cc(Cl)cc3[nH]2)c1", "values": [{"measurement": "inhibition", "setting": "Thailand/16681/1984, Concentration 99.5 uM, Number of replicates 2.0, Standard deviation 0.16663009439873022 %", "value": -4.99, "unit": "%"}, {"measurement": "inhibition", "setting": "Thailand/16681/1984, Concentration 295.6 uM, Number of replicates 2.0, Standard deviation 26.28702583112172 %", "value": 8.64, "unit": "%"}]}, {"smiles": "N#Cc1cccc(-c2nc3c(C(=O)Nc4ccncc4)cc(Cl)cc3[nH]2)c1", "values": [{"measurement": "inhibition", "setting": "Thailand/16681/1984, Concentration 99.5 uM, Number of replicates 2.0, Standard deviation 0.8007493235576281 %", "value": 6.92, "unit": "%"}, {"measurement": "inhibition", "setting": "Thailand/16681/1984, Concentration 295.6 uM, Number of replicates 2.0, Standard deviation 3.318711635404566 %", "value": 36.2, "unit": "%"}]}]}
